Experimental data from PubChem BioAssay AID1159580 (chemical genetic matrix, 2015).
The campaign covered roughly 5,500 compounds. About 2,000 (36%) were called active. Not shown: some 18% with an inconclusive outcome. Cut-off read from the data, not from the text of the source: active = normalized growth mostly below about 0.91 (no sharp cut-off); inconclusive = no clear call, values can overlap the other calls; inactive = mostly above about 0.92. The list shows a part of the results.

Test: chemical genetic growth profiling, strain panel (AID 1159580);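 note: tested at 20 µM; growth read once vehicle control cultures reached saturation at 30 °C; 1 = growth at the plate median or of vehicle wells; lower values mean less growth of the strain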
Conditions: growth OD
[1] = S. cerevisiae deletion strains, locus YAL013W, strain DEP1, hits give low values
[2] = S. cerevisiae deletion strains, locus YDR150W, strain NUM1, hits give low values
[3] = S. cerevisiae deletion strains, locus YHR030C, strain SLT2, hits give low values
[4] = S. cerevisiae deletion strains, locus YJR075W, strain HOC1, hits give low values
[5] = S. cerevisiae deletion strains, locus YPL055C, strain LGE1, hits give low values
[6] = S. cerevisiae deletion strains, locus YPL241C, strain CIN2, hits give low values
[7] = S. cerevisiae deletion strains, locus YHR079C, strain IRE1, hits give low values
[8] = S. cerevisiae deletion strains, locus YJL095W, strain BCK1, hits give low values
[9] = S. cerevisiae deletion strains, locus YJR066W, strain TOR1, hits give low values
[10] = S. cerevisiae deletion strains, locus YLR113W, strain HOG1, hits give low values
[11] = S. cerevisiae deletion strains, locus YNL183C, strain NPR1, hits give low values
[12] = S. cerevisiae deletion strains, locus YOR231W, strain MKK1, hits give low values
[13] = S. cerevisiae deletion strains, locus YPL256C, strain CLN2, hits give low values

Measured: normalized growth

CC(=O)Nc1ccc(S(=O)(=O)NC2Cc3ccccc3C2)cc1
inactive: [1] 1.01 | S. cerevisiae deletion strains, locus YBR229C, strain ROT2, hits give low values 1.01 | S. cerevisiae deletion strains, locus YDL101C, strain DUN1, hits give low values 0.98 | [2] 0.949 | S. cerevisiae deletion strains, locus YEL061C, strain CIN8, hits give low values 1.01 | S. cerevisiae deletion strains, locus YGR078C, strain PAC10, hits give low values 1 | [3] 1.06 | S. cerevisiae deletion strains, locus YHR087W, strain rtc3, hits give low values 1 | S. cerevisiae deletion strains, locus YJR043C, strain POL32, hits give low values 1 | [4] 0.996 | S. cerevisiae deletion strains, locus YKL190W, strain CNB1, hits give low values 1.01 | S. cerevisiae deletion strains, locus YLR039C, strain RIC1, hits give low values 1.04 | S. cerevisiae deletion strains, locus YLR058C, strain SHM2 (second series), hits give low values 1.01 | S. cerevisiae deletion strains, locus YLR085C, strain ARP6, hits give low values 1.05 | S. cerevisiae deletion strains, locus YLR262C, strain YPT6, hits give low values 1.03 | S. cerevisiae deletion strains, locus YML094W, strain GIM5, hits give low values 1.02 | S. cerevisiae deletion strains, locus YMR219W, strain ESC1, hits give low values 1.01 | S. cerevisiae deletion strains, locus YMR263W, strain SAP30, hits give low values 0.994 | S. cerevisiae deletion strains, locus YNL153C, strain GIM3, hits give low values 1.02 | S. cerevisiae deletion strains, locus YNL298W, strain CLA4 (second series), hits give low values 1.04 | S. cerevisiae deletion strains, locus YNL322C, strain KRE1, hits give low values 1.01 | S. cerevisiae deletion strains, locus YNR030W, strain Alg12, hits give low values 1.03 | S. cerevisiae deletion strains, locus YOL006C, strain TOP1, hits give low values 1.08 | [5] 0.966 | [6] 1.02 | S. cerevisiae deletion strains, locus YPR135W, strain CTF4, hits give low values 1.02 | S. cerevisiae strains, strain wild type, hits give low values 1.01

CCCCS(=N)(=O)CCC(N)C(=O)O (stereo unspecified)
inactive: [1] 0.993 | S. cerevisiae deletion strains, locus YAL021C, strain ccr4, hits give low values 0.983 | S. cerevisiae deletion strains, locus YAL026C, strain drs2, hits give low values 1 | S. cerevisiae deletion strains, locus YAL030W, strain snc1, hits give low values 0.997 | S. cerevisiae deletion strains, locus YAL040C, strain CLN3, hits give low values 0.993 | S. cerevisiae deletion strains, locus YBL061C, strain skt5, hits give low values 0.999 | S. cerevisiae deletion strains, locus YBR009C, strain hhf1, hits give low values 1.02 | S. cerevisiae deletion strains, locus YBR023C, strain chs3, hits give low values 0.997 | S. cerevisiae deletion strains, locus YBR171W, strain sec66, hits give low values 0.999 | S. cerevisiae deletion strains, locus YBR231C, strain swc5, hits give low values 0.998 | S. cerevisiae deletion strains, locus YBR279W, strain paf1, hits give low values 0.993 | S. cerevisiae deletion strains, locus YCL011C, strain gbp2, hits give low values 0.988 | S. cerevisiae deletion strains, locus YCL016C, strain dcc1, hits give low values 1 | S. cerevisiae deletion strains, locus YCL061C, strain MRC1 (second series), hits give low values 0.997 | S. cerevisiae deletion strains, locus YCL061C, strain MRC1, hits give low values 0.993 | S. cerevisiae deletion strains, locus YCL069W, strain vba3, hits give low values 0.992 | S. cerevisiae deletion strains, locus YCR088W, strain abp1, hits give low values 0.992 | S. cerevisiae deletion strains, locus YDL005C, strain med2, hits give low values 0.984 | S. cerevisiae deletion strains, locus YDL040C, strain nat1, hits give low values 0.994 | S. cerevisiae deletion strains, locus YDR001C, strain nth1, hits give low values 0.99 | S. cerevisiae deletion strains, locus YDR069C, strain doa4, hits give low values 1.01 | S. cerevisiae deletion strains, locus YDR137W, strain rgp1, hits give low values 0.973 | [2] 1.01 | S. cerevisiae deletion strains, locus YDR159W, strain sac3, hits give low values 1.02 | S. cerevisiae deletion strains, locus YDR195W, strain ref2 0.994 | S. cerevisiae deletion strains, locus YDR297W, strain sur2, hits give low values 0.993 | S. cerevisiae deletion strains, locus YDR334W, strain swr1, hits give low values 0.987 | S. cerevisiae deletion strains, locus YDR335W, strain msn5, hits give low values 0.99 | S. cerevisiae deletion strains, locus YDR363W, strain ESC2, hits give low values 0.992 | S. cerevisiae deletion strains, locus YDR392W, strain spt3, hits give low values 0.976 | S. cerevisiae deletion strains, locus YEL003W, strain gim4, hits give low values 0.994 | S. cerevisiae deletion strains, locus YEL037C, strain rad23, hits give low values 0.99 | S. cerevisiae deletion strains, locus YEL061C, strain CIN8 (second series), hits give low values 0.99 | S. cerevisiae deletion strains, locus YER002W, strain NOP16, hits give low values 0.979 | S. cerevisiae deletion strains, locus YER015W, strain faa2, hits give low values 0.996 | S. cerevisiae deletion strains, locus YER016W, strain bim1, hits give low values 0.996 | S. cerevisiae deletion strains, locus YER111C, strain swi4, hits give low values 0.983 | S. cerevisiae deletion strains, locus YER155C, strain BEM2 (second series), hits give low values 1.01 | S. cerevisiae deletion strains, locus YFR010W, strain ubp6, hits give low values 0.999 | S. cerevisiae deletion strains, locus YGL167C, strain pmr1, hits give low values 1 | S. cerevisiae deletion strains, locus YGL173C, strain kem1, hits give low values 1 | S. cerevisiae deletion strains, locus YGL227W, strain vid30, hits give low values 0.984 | S. cerevisiae deletion strains, locus YGL240W, strain doc1, hits give low values 1.01 | S. cerevisiae deletion strains, locus YGL253W, strain hxk2, hits give low values 1 | S. cerevisiae deletion strains, locus YGR229C, strain SMI1, hits give low values 0.955 | S. cerevisiae deletion strains, locus YHR013C, strain ard1, hits give low values 0.979 | S. cerevisiae deletion strains, locus YHR027C, strain rpn1, hits give low values 0.99 | [3] 0.981 | [7] 0.98 | S. cerevisiae deletion strains, locus YHR142W, strain chs7, hits give low values 0.979 | S. cerevisiae deletion strains, locus YJL092W, strain hpr5, hits give low values 1 | S. cerevisiae deletion strains, locus YJL095W, strain BCK1 (second series), hits give low values 0.995 | [8] 0.983 | S. cerevisiae deletion strains, locus YJL115W, strain asf1, hits give low values 0.996 | S. cerevisiae deletion strains, locus YJL129C, strain trk1, hits give low values 0.986 | S. cerevisiae deletion strains, locus YJL154C, strain vps35, hits give low values 0.993 | S. cerevisiae deletion strains, locus YJL164C, strain tpk1, hits give low values 0.996 | S. cerevisiae deletion strains, locus YJL166W, strain qcr8, hits give low values 1 | S. cerevisiae deletion strains, locus YJL187C, strain SWE1, hits give low values 0.994 | [9] 0.9 | [4] 1 | S. cerevisiae deletion strains, locus YKL160W, strain elf1, hits give low values 0.997 | S. cerevisiae deletion strains, locus YKR026C, strain gcn3, hits give low values 0.986 | S. cerevisiae deletion strains, locus YKR091W, strain srl3, hits give low values 0.988 | S. cerevisiae deletion strains, locus YLL001W, strain dnm1, hits give low values 0.993 | S. cerevisiae deletion strains, locus YLL026W, hits give low values 0.993 | S. cerevisiae deletion strains, locus YLL041C, strain sdh2, hits give low values 0.988 | S. cerevisiae deletion strains, locus YLR027C, strain aat2, hits give low values 0.993 | [10] 0.99 | S. cerevisiae deletion strains, locus YLR221C, strain rsa3, hits give low values 0.986 | S. cerevisiae deletion strains, locus YLR258W, strain gsy2, hits give low values 1 | S. cerevisiae deletion strains, locus YLR262C, strain YPT6 (second series), hits give low values 0.998 | S. cerevisiae deletion strains, locus YLR320W, strain mms22, hits give low values 0.99 | S. cerevisiae deletion strains, locus YLR342W, strain FKS1, hits give low values 0.993 | S. cerevisiae deletion strains, locus YLR357W, strain rsc2, hits give low values 1 | S. cerevisiae deletion strains, locus YLR370C, strain arc18, hits give low values 0.99 | S. cerevisiae deletion strains, locus YLR384C, strain iki3, hits give low values 1.01 | S. cerevisiae deletion strains, locus YML120C, strain ndi1, hits give low values 0.983 | S. cerevisiae deletion strains, locus YMR058W, strain fet3, hits give low values 0.999 | S. cerevisiae deletion strains, locus YMR125W, strain sto1, hits give low values 0.99 | S. cerevisiae deletion strains, locus YMR129W, hits give low values 0.959 | S. cerevisiae deletion strains, locus YMR205C, strain PFK2, hits give low values 1.02 | S. cerevisiae deletion strains, locus YMR231W, strain pep5, hits give low values 0.997 | S. cerevisiae deletion strains, locus YMR307W, strain GAS1, hits give low values 1.01 | S. cerevisiae deletion strains, locus YNL071W, strain lat1, hits give low values 0.982 | S. cerevisiae deletion strains, locus YNL128W, strain TEP1, hits give low values 0.991 | S. cerevisiae deletion strains, locus YNL175C, strain NOP13, hits give low values 0.97 | [11] 0.929 | S. cerevisiae deletion strains, locus YNL197C, strain WHI3, hits give low values 0.94 | S. cerevisiae deletion strains, locus YNL209W, strain ssb2, hits give low values 0.991 | S. cerevisiae deletion strains, locus YNL224C, strain SQS1, hits give low values 0.986 | S. cerevisiae deletion strains, locus YNL248C, strain rpa49, hits give low values 0.991 | S. cerevisiae deletion strains, locus YNL322C, strain KRE1 (second series), hits give low values 0.998 | S. cerevisiae deletion strains, locus YNR049C, strain mso1, hits give low values 0.994 | S. cerevisiae deletion strains, locus YOR001W, strain rrp6, hits give low values 0.974 | S. cerevisiae deletion strains, locus YOR070C, strain gyp1, hits give low values 0.99 | S. cerevisiae deletion strains, locus YOR080W, strain dia2, hits give low values 0.99 | S. cerevisiae deletion strains, locus YOR083W, strain WHI5 (second series), hits give low values 0.95 | S. cerevisiae deletion strains, locus YOR083W, strain WHI5, hits give low values 1 | S. cerevisiae deletion strains, locus YOR106W, strain vam3, hits give low values 1.01 | [12] 0.988 | S. cerevisiae deletion strains, locus YOR265W, strain rbl2, hits give low values 0.989 | S. cerevisiae deletion strains, locus YOR270C, strain vph1, hits give low values 0.99 | S. cerevisiae deletion strains, locus YOR290C, strain snf2, hits give low values 0.949 | S. cerevisiae deletion strains, locus YPL051W, strain arl3, hits give low values 0.992 | [5] 0.999 | S. cerevisiae deletion strains, locus YPL078C, strain atp4, hits give low values 0.994 | S. cerevisiae deletion strains, locus YPL106C, strain sse1, hits give low values 0.991 | S. cerevisiae deletion strains, locus YPL240C, strain hsp82, hits give low values 0.998 | [6] 0.998 | [13] 0.988

CCSCCC(N)C(=O)O (stereo unspecified)
inactive: [3] 1.06 | [7] 1.05 | [8] 1.04 | [9] 1.01 | [10] 1.04 | [11] 1.02 | [12] 1.03 | [13] 1.05
